PubChem BioAssay (Tox21)
Inconclusive results are not listed. Entries that show only a call come without a potency. Active and inactive are the calls of the source. Calls follow the shape of the dose curve; as a rule, active = well fitted activation curve with a large enough effect in the repeat runs; inconclusive = weak or mixed curves; inactive = flat fitted curve, though single readings scatter.

Test: A CellTox Green Cytotoxicity Assay to monitor cytotoxicity in HEK293 cells - 32 hour (AID 1224881); also: nearly all actives have a fitted effect of over 40% in size
Conditions: CellTox Green fluorescence; series mostly up to 76.8 µM
Method in brief: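 HEK293 cells, 600/well, were preincubated 5 hours and then exposed to compounds at 37 C for up to 40 hours. A cell-impermeant cyanine dye staining dead-cell DNA was read by fluorescence at 0, 8, 16, 24, 32 and 40 h time points.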

SMILES | Potency
C=CC(=O)NCOCC(C)C | inactive
CC(C)C(OC(=O)c1ccccc1)C(C)(C)COC(=O)c1ccccc1 (stereo unspecified) | inactive
C=CCNc1nc(NCC=C)nc(N2CCN(C(c3ccc(F)cc3)c3ccc(F)cc3)CC2)n1 | inactive
CCCCN(CCCC)C(=S)SSC(=S)N(CCCC)CCCC | inactive
Fc1ccccc1[C@@H](F)COC1CCC(Nc2ncnc3[nH]ncc23)CC1 (stereo partly specified) | inactive
O=c1[nH]c2ccc(S(=O)CCN3CCC(Cc4ccc(F)cc4)CC3)cc2o1 (stereo unspecified) | inactive
CCOC(=O)N1CCC(n2c(=O)[nH]c3cc(Cl)ccc32)CC1 | inactive
CCCCC(CC)C(=O)OCCOCCOCCOCCOC(=O)C(CC)CCCC (stereo unspecified) | inactive
O=[N+]([O-])c1cccc(S(=O)(=O)NCCNS(=O)(=O)c2cccc([N+](=O)[O-])c2)c1 | inactive
CC(C)(C)C(=O)O | inactive
C(=C\c1ccccc1)/CN1CCN(C(c2ccccc2)c2ccccc2)CC1 | inactive
CC1CC(=O)NN=C1c1ccc(NCC(C)(C)NCC(O)COc2cc(Cl)ccc2C#N)cc1 (stereo unspecified) | inactive
CC(CCc1ccc2c(c1)OCO2)NN (stereo unspecified) | inactive
CCCCCCCCCOC(C)=O | inactive
CCCCCCOC(=O)C(C)C | inactive
CCCOC(=O)c1ccc(C(=O)OCCC)nc1 | inactive
CO/N=C1\CN(c2nc3c(cc2F)c(=O)c(C(=O)O)cn3C2CC2)CC1CN (stereo unspecified) | inactive
CCOC(=O)CC(=O)C(=O)OCC | inactive
Cc1ccc(Nc2nccc(N(C)c3ccc4c(C)n(C)nc4c3)n2)cc1S(N)(=O)=O | inactive
O=S1OCCO1 | inactive
CC1CC(O)CC(C)(C)C1 (stereo unspecified) | inactive
CCCCC(=O)O[C@]1(C(=O)CO)[C@@H](C)C[C@H]2[C@@H]3CCC4=CC(=O)C=C[C@]4(C)[C@@]3(F)[C@@H](O)C[C@@]21C | inactive
CC(=O)[C@H]1CC[C@H]2[C@@H]3C[C@H](C)C4=CC(=O)CC[C@]4(C)[C@H]3[C@@H](O)C[C@]12C | inactive
CNC(=O)N(c1ccccc1)c1ccccc1 | inactive
CCCC1C(CC)=CC(CC)=CN1c1ccccc1 (stereo unspecified) | inactive
C1COCO1 | inactive

Test: A CellTox Green Cytotoxicity Assay to monitor cytotoxicity in HepG2 cells - 0 hour (AID 1224882); also: nearly all actives have a fitted effect of over 35% in size
Conditions: CellTox Green fluorescence; series mostly up to 76.8 µM
Method in brief: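 HepG2 cells, 600/well, preincubated 5 h with CellTox Green dye, then exposed to Tox21 compounds in DMSO at 37 C for up to 40 h. Dead-cell DNA fluorescence read at the indicated time point.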

SMILES | Potency
C=CC(=O)NCOCC(C)C | inactive
CC(C)C(OC(=O)c1ccccc1)C(C)(C)COC(=O)c1ccccc1 (stereo unspecified) | inactive
C=CCNc1nc(NCC=C)nc(N2CCN(C(c3ccc(F)cc3)c3ccc(F)cc3)CC2)n1 | inactive
Fc1ccccc1[C@@H](F)COC1CCC(Nc2ncnc3[nH]ncc23)CC1 (stereo partly specified) | inactive
CC1=CC(O)CC(C)(C)C1 (stereo unspecified) | inactive
O=c1[nH]c2ccc(S(=O)CCN3CCC(Cc4ccc(F)cc4)CC3)cc2o1 (stereo unspecified) | inactive
CCOC(=O)N1CCC(n2c(=O)[nH]c3cc(Cl)ccc32)CC1 | inactive
NC(=O)N(O)[C@@H]1C=C[C@H](Oc2cccc(Oc3ccc(F)cc3)c2)C1 | inactive
CCCCC(CC)C(=O)OCCOCCOCCOCCOC(=O)C(CC)CCCC (stereo unspecified) | inactive
CCCCC1C(=O)N(c2ccccc2)N(c2ccc(O)cc2)C1=O (stereo unspecified) | inactive
CC(C)(C)C(=O)O | inactive
C(=C\c1ccccc1)/CN1CCN(C(c2ccccc2)c2ccccc2)CC1 | inactive
COc1cc2ncnc(Nc3ccc(F)c(Cl)c3)c2cc1OCCCN1CCOCC1 | inactive
CC1CC(=O)NN=C1c1ccc(NCC(C)(C)NCC(O)COc2cc(Cl)ccc2C#N)cc1 (stereo unspecified) | inactive
CC(CCc1ccc2c(c1)OCO2)NN (stereo unspecified) | inactive
O=C(N[C@@H](c1ccccc1)[C@@H]1CCCCN1)c1cccc(C(F)(F)F)c1Cl | inactive
CCCCCCCCCOC(C)=O | inactive
O=C(CCC1CCN(Cc2ccccc2)CC1)c1ccc2c(c1)NCCCC2 | inactive
CCCCCCOC(=O)C(C)C | inactive
CCCOC(=O)c1ccc(C(=O)OCCC)nc1 | inactive
CO/N=C1\CN(c2nc3c(cc2F)c(=O)c(C(=O)O)cn3C2CC2)CC1CN (stereo unspecified) | inactive
CCCCCCCCCCCC[N+](C)(C)CCCS(=O)(=O)[O-] | inactive
C/C=C/C=C/CCCCCCCO | inactive
CCOC(=O)CC(=O)C(=O)OCC | inactive
O=C1NCCN1 | inactive
Cc1ccc(Nc2nccc(N(C)c3ccc4c(C)n(C)nc4c3)n2)cc1S(N)(=O)=O | inactive
O=S1OCCO1 | inactive
CC1CC(O)CC(C)(C)C1 (stereo unspecified) | inactive
CCCCC(=O)O[C@]1(C(=O)CO)[C@@H](C)C[C@H]2[C@@H]3CCC4=CC(=O)C=C[C@]4(C)[C@@]3(F)[C@@H](O)C[C@@]21C | inactive
CC(=O)[C@H]1CC[C@H]2[C@@H]3C[C@H](C)C4=CC(=O)CC[C@]4(C)[C@H]3[C@@H](O)C[C@]12C | inactive
